GPT2 inh: inhibitors of human GPT2 alanine aminotransferase. Q8TD30. Recombinant GPT2, coupled pyruvate oxidase/HRP Amplex Red fluorescence. Potency, µM (series often up to 57.7 µM), for the others: top-dose activity change, negative = inhibition, actives largely listed as inhibitors. 100,000 compounds, 0.25% hits. AID 1671188; note: nearly all actives have a fitted effect of over 60% in size
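Fluorescence of coupled pyruvate oxidase/HRP/Amplex Red system (50uM Amplex, 30 min, dark) reports pyruvate formed by GPT2. Enzyme reaction: 10ng/uL GPT2, 2mM L-alanine, 250uM a-KG, 30 min room temperature, pH 7.5; 50uM AOA control.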
NIH3T3 tox: kills NIH 3T3 cells | NIH 3T3 viability, CellTiter-Glo ATP luminescence, 48-72 h | Potency, µM (top dose mostly 96.7 µM), for the others: top-dose activity change, negative = cytotoxicity, most hits filed as inhibitors | 94,000 compounds, 4.3% hits | AID 1345082; note: nearly all actives have a fitted effect of over 55% in size
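NIH 3T3 cells at 400 cells/well received 23 nL of compound by pintool and were incubated 48 or 72 h at 37 °C. Viability was read as ATP-coupled CellTiter-Glo luminescence.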
HEK293 tox: kills HEK 293 cells; HEK 293 viability, ATP luminescence (CellTiter-Glo), 48-72 h; AID 1345083; 94,000 compounds, 6.6% hits; Potency, µM (top dose mostly 115 µM), inactives show at the highest dose activity change, negative = cytotoxicity, actives largely listed as inhibitors; note: nearly all actives have a fitted effect of over 60% in size
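250 HEK 293 cells/well; compound by pintool; incubated 48 or 72 hr at 37 degree Celsius; CellTiter-Glo added, 10 min RT, luminescence imaged.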
Luciferase inh: blocks purified firefly luciferase enzyme activity | P08659 | purified P. pyralis luciferase, luminescence, biochemical | Potency, µM (titrated, usually from 115 µM), actives largely listed as inhibitors | 76,000 compounds, 2.5% hits | AID 1347043; note: nearly all actives have a fitted effect of over 65% in size
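Purified 10nM P. pyralis luciferase with 10uM D-luciferin and 10uM ATP in 50mM Tris acetate pH 7.5, 10mM Mg acetate, 0.01% Tween-20, 0.05% BSA. qHTS titration; luminescence read by CCD imager.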
NPR1 antag: antagonists of human natriuretic peptide receptor Npr1; Potency, µM (doses to about 46.3 µM), for inactives: top-dose activity change, negative = inhibition, actives largely listed as inhibitors; P16066; AID 1347048; 76,000 compounds, 1.6% hits; HEK293 hNpr1 GloSensor cGMP, ANP-stimulated luminescence; calls by dose curve; note: nearly all actives have a fitted effect of over 60% in size
Target sequence (P16066 whole entry, looked up): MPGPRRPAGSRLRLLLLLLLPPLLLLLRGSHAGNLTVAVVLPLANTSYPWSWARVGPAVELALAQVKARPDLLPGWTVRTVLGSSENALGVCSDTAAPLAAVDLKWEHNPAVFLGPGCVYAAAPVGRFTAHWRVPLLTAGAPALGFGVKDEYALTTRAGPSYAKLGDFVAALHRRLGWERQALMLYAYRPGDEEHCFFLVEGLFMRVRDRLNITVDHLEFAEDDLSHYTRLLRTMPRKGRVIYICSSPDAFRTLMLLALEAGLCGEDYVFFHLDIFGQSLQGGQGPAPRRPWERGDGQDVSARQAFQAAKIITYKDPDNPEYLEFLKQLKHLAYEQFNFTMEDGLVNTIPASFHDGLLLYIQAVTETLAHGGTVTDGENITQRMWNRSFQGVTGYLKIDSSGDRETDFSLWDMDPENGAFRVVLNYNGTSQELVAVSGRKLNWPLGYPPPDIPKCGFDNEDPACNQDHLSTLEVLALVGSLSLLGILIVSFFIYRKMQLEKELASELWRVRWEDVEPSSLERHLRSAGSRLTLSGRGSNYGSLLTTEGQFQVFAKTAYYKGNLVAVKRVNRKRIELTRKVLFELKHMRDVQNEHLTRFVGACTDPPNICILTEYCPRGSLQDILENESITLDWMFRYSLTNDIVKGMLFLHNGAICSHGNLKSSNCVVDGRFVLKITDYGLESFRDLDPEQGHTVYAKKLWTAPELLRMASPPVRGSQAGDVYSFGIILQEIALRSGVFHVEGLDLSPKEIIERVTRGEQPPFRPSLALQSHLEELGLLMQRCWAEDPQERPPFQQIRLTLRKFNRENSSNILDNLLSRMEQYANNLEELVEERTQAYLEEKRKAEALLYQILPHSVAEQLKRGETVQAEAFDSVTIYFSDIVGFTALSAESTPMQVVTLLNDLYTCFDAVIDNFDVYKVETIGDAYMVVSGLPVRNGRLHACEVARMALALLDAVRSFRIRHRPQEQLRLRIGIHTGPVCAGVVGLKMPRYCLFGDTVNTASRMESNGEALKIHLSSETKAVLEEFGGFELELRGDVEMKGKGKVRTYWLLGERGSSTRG
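Compound pre-incubated 30 min at room temperature on GloSensor-loaded HEK293 cells stably carrying hNpr1 and the pGS-40F cGMP biosensor. Stimulation uses hNppA at 0.1 nM final; luminescence is taken at baseline and 20 min post-agonist.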
The depositor's hits bear a star; i = inactive; ? = inconclusive; nt = no result shown; [ ] = another dose, or the depositor's remark. An excerpt weighted towards active compounds, which were near 10% of everything screened. Unless noted, calls come from the whole dose curve; as a rule, active = well fitted curve in the direction sought with a large enough effect; inconclusive = small, poorly fitted or top-dose-only effect, or another doubt; inactive = no such curve, though single readings can be large; an effect the other way counts as inactive or inconclusive. % is set by controls: 0 for no effect and ±100 for the full control effect; potency is the fitted concentration of half-maximal effect.

SMILES | GPT2 inh | NIH3T3 tox | HEK293 tox | Luciferase inh | NPR1 antag
COc1ccc(NC(=O)CN2C(=O)NC3(CCC(C(C)(C)C)CC3)C2=O)c(OC)c1 (stereo unspecified) | -23% | ? | 35µM* | i | 0%
Cn1cc(-c2cnc3[nH]cc(CC(=O)N4CCCC4)c3c2)cn1 | ? | 32µM* | -29%[172 µM] | i | 9%[70.6 µM]
COCCn1c(=O)c(C(=O)NCc2ccc(F)cc2)nc2cccnc21 | i | -10% | i | nt | nt
CN1CCC(N[C@H]2C[C@@H](Cc3cc(CN(C)Cc4ccccc4)on3)C2(C)C)CC1 | 2%[88.5 µM] | 28µM* | 40µM* | i | -18%[70.6 µM]
Cc1cccc(-c2noc([C@@H]3C[C@@H](O)CN3Cc3ccccn3)n2)c1 | i | -27%[138 µM] | ? | 50µM* | -25%[70.6 µM]
Cc1ccc(-c2cc(C(=O)NCc3cccnc3)c3c(c2)ncn3C)cn1 | i | 100µM* | i | i | -3%[70.6 µM]
COc1ccc(-c2ccc(COc3ccc4c(cnn4CCC(=O)O)c3)cc2)c(C)c1 | i | ? | ? | ? | -9%[70.6 µM]
O=C(c1ccc(F)cc1)N1CCCC2(CN[S+](=O)([O-])c3cnccc3N2)C1 (stereo unspecified) | nt | -10% | -2% | nt | nt
Cc1ccc(-c2cccc(CN)c2)c(C)c1 | -7%[88.5 µM] | 28µM* | 45µM* | nt | nt
O=C1NCc2ccccc2CC12CCCN2Cc1cc(F)ccc1F (stereo unspecified) | 0% | ? | 35µM* | nt | nt
COc1ccc(C(=O)NC2CCN(c3cc(-c4ccc(F)cc4)[nH]n3)C2)c(OC)c1 (stereo unspecified) | ? | ? | ? | i | -21%
CCCCOc1ccc(CN2C[C@@H]3C(=O)N(C)C(=O)[C@@H]3C2)cc1 | -7% | -8% | ? | 28µM* | -21%
Cc1cc(=O)n(CC(=O)Nc2ccc(C)c(C)c2)c(N2CCc3ccccc3C2)n1 | i | -2% | ? | i | -13%
COc1cc2c(cc1OC)CN(C(=O)C[C@@H]1CCNC[C@@H]1Cc1cc(-c3ccccc3)on1)CC2 | 3% | ? | 79µM* | i | 4%
Cc1nn2c(c1-c1ccccc1Oc1ccccc1)N(Cc1cccc(C(=O)O)c1)CCC2 | 2%[88.5 µM] | ? | ? | ? | ?
CC(C)(C)C(=O)N1CCC[C@@H]1C(=O)N1CCCC(c2nc3ccncc3[nH]2)C1 (stereo partly specified) | i | -14% | -9% | nt | nt
CC(C)CC(=O)N1[C@@H](c2ccco2)[C@@H](C(=O)O)C[C@]12CCCCNC2=O | nt | ? | -6% | nt | nt
Cn1nc(C2CC2)cc1NC(=O)c1ccccc1Cl | i | -20%[138 µM] | -10%[172 µM] | nt | nt
COCCN1C(=O)c2ccccc2C(C(=O)Nc2nc(C)c(C)s2)C12CCCCC2 (stereo unspecified) | 0% | ? | ? | i | -7%
CCC(=O)NC1CCN(c2ccnc3ccnn23)CC1 | 4%[88.5 µM] | i | i | nt | nt
CCN1c2cc(C(=O)Nc3ccc(C)cc3Cl)ccc2C(=O)N2CCCCCC21 (stereo unspecified) | -3% | ? | 50µM* | i | -1%
COc1cccc(C(=O)NCC2CCCN(Cc3ccc(C)s3)C2)c1OC (stereo unspecified) | i | -3% | -8% | i | 0%
CN(C)c1cccc(-c2cnc(Nc3ccncc3)c3c2CCO3)c1 | 1%[88.5 µM] | 50µM* | 56µM* | i | -13%[70.6 µM]
O=C(Nc1cccc(F)c1)N1C[C@@H]2C[C@H](C1)c1c(-c3cc4ccccc4s3)ccc(=O)n1C2 | -5% | ? | ? | ? | -5%
COc1ccc(-c2nn(-c3cc(C)ccc3C)c(OC(C)=O)c2-c2ccc(NC(C)=O)cc2)c(OC)c1 | 2.8µM* | -14% | -15% | i | -10%
SMILES | GPT2 inh | NIH3T3 tox | HEK293 tox | Luciferase inh | NPR1 antag
Cc1nn(-c2ccc(C(F)(F)F)cc2)c(C)c1[C@@H]1C=C[C@@H](NC(=O)NC2CCCCC2)C1 | ? | ? | ? | i | -20%
c1ccc2[nH]c([C@H]3CCN(CC4CCCCC4)C3)nc2c1 | 4%[88.5 µM] | ? | ? | ? | -8%[70.6 µM]
O=C(NC1CCN(c2ccc3nnc(C4CC4)n3n2)C1)C1CC1 (stereo unspecified) | nt | -24%[138 µM] | -2%[172 µM] | nt | nt
COc1ccc(C(=O)N2CCCC(c3nc(CCOCC4CCCC4)no3)C2)cc1F (stereo unspecified) | 2% | ? | 45µM* | i | ?
O=C(NC1CCN(c2ccc3nnc(-c4ccccc4)n3n2)C1)c1ccccc1 (stereo unspecified) | nt | -1% | i | nt | nt
COc1cc(-c2ccnc3nc(CCC4CCCC4)nn23)cc(OC)c1OC | ? | 5.6µM* | -22% | i | -7%
O=C(c1ccc(Cl)cc1)N1CCC(n2cc(-c3nc(-c4ccccc4)no3)nn2)C1 (stereo unspecified) | i | -55% | 22µM* | ? | ?
COc1ccc(-c2noc(-c3ncn4c3COC(c3ccc(F)cc3)C4)n2)cc1OC (stereo unspecified) | i | 28µM* | ? | i | 4%
CNC(=O)N1CCC2(CC1)CC(Cc1ccc(C)cc1)CCO2 (stereo unspecified) | -27% | -26% | ? | nt | nt
COc1ccc(Nc2ccnc(N3CCC(C(=O)NCc4ccccc4OC)CC3)n2)cc1 | i | 32µM* | 28µM* | nt | nt
O=C(CNC(=O)c1cccc(-c2ccc(C(F)(F)F)cc2)c1)NCC1CC1 | i | ? | ? | nt | nt
COC(=O)CNC(=O)c1nc(-c2ccc(Cl)cc2)c2ccccn12 | i | ? | -19%[172 µM] | ? | 17%[70.6 µM]
CN(C(=O)C1CC1)C1CCCc2ccccc21 (stereo unspecified) | -3%[88.5 µM] | ? | ? | i | 0%[70.6 µM]
CO[C@H]1C(=O)N(C2CCN(C(=O)C(C)C)CC2)[C@H]1c1ccncc1 | 3% | -26% | -9% | nt | nt
CCc1ocnc1C(=O)N1CCC(C2CCN(Cc3cccc(F)c3F)CC2)C1 (stereo unspecified) | -1% | ? | ? | i | -12%
CC1=C[C@@H](CN(C)CCC#N)[C@H](C(C)C)C[C@H]1Cc1nnc(-c2ccccc2F)o1 | -1%[88.5 µM] | ? | 79µM* | i | ?
CN(C)c1ccc(NC(=O)CCn2ccn3nc4c(c3c2=O)CCCC4)cc1 | ? | -26% | ? | 40µM* | -1%
Fc1ccc2nc(CO[C@H]3CN(Cc4ccc5ccccc5n4)C[C@H]3F)[nH]c2c1 | 5%[88.5 µM] | ? | 89µM* | ? | ?
Cc1ccc(C(=O)N2CCCN(S(C)(=O)=O)c3ccccc32)cc1C | i | -24% | ? | ? | -12%
Cc1nn(-c2ccccn2)c(C)c1[C@@H]1C=C[C@@H](NC(=O)CSCC(=O)O)C1 | -15%[88.5 µM] | ? | 0%[172 µM] | i | 2%[70.6 µM]
Cc1ccc(-c2nnc3ccc(NCc4cccs4)nn23)nc1 | -17%[88.5 µM] | ? | 100µM* | i | -12%[70.6 µM]

Assay outcomes: PubChem BioAssay, National Center for Advancing Translational Sciences (NCATS)
